Several values for one entry are separate records, joined by “and”; a condition that tells them apart may be missing. Equal entries are not always repeated. Screen size: about 5,500 compounds; about 2,000 (36%) were called active. Another 18% or so got no clear call; they are omitted. No stated cut-off is given here; in the data, active means normalized growth mostly below about 0.91 (no sharp cut-off); inconclusive means no clear call, values can overlap the other calls; inactive means mostly above about 0.92. The list shows a part of the results.
Test: chemical genetic growth profiling, strain panel (AID 1159580);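 further: tested at 20 µM; growth read once vehicle control cultures reached saturation at 30 °C; 1 = growth at the plate median or of vehicle wells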
Conditions: growth OD

Measured: normalized growth

NC1CC1c1ccccc1 (stereo not drawn)
inactive: S. cerevisiae deletion strains, locus YAL013W, strain DEP1, stronger effect = lower value 1.02 | S. cerevisiae deletion strains, locus YAL040C, strain CLN3, stronger effect = lower value 0.989 | S. cerevisiae deletion strains, locus YBR021W, strain FUR4, stronger effect = lower value 1.02 | S. cerevisiae deletion strains, locus YBR229C, strain ROT2, stronger effect = lower value 1.02 | S. cerevisiae deletion strains, locus YCL029C, strain bik1, stronger effect = lower value 0.985 | S. cerevisiae deletion strains, locus YCL061C, strain MRC1 (second series), stronger effect = lower value 1.01 | S. cerevisiae deletion strains, locus YDL035C, strain GPR1, stronger effect = lower value 1.02 | S. cerevisiae deletion strains, locus YDL074C, strain BRE1, stronger effect = lower value 1.05 | S. cerevisiae deletion strains, locus YDL101C, strain DUN1, stronger effect = lower value 1.03 | S. cerevisiae deletion strains, locus YDL134C, strain PPH21, stronger effect = lower value 1.02 | S. cerevisiae deletion strains, locus YDL185W, strain tfp1, stronger effect = lower value 0.989 | S. cerevisiae deletion strains, locus YDL192W, strain arf1, stronger effect = lower value 0.988 | S. cerevisiae deletion strains, locus YDR101C, strain arx1, stronger effect = lower value 0.976 | S. cerevisiae deletion strains, locus YDR150W, strain NUM1, stronger effect = lower value 1.02 | S. cerevisiae deletion strains, locus YDR162C, strain NBP2, stronger effect = lower value 1.03 | S. cerevisiae deletion strains, locus YDR318W, strain mcm21, stronger effect = lower value 0.979 | S. cerevisiae deletion strains, locus YDR363W, strain ESC2, stronger effect = lower value 0.946 | S. cerevisiae deletion strains, locus YDR388W, stronger effect = lower value 0.981 | S. cerevisiae deletion strains, locus YDR502C, strain sam2, stronger effect = lower value 0.995 | S. cerevisiae deletion strains, locus YEL061C, strain CIN8, stronger effect = lower value 1.01 | S. cerevisiae deletion strains, locus YER002W, strain NOP16, stronger effect = lower value 1.02 | S. cerevisiae deletion strains, locus YER110C, stronger effect = lower value 0.981 | S. cerevisiae deletion strains, locus YER155C, strain BEM2, stronger effect = lower value 1.01 | S. cerevisiae deletion strains, locus YER167W, strain BCK2, stronger effect = lower value 1.01 | S. cerevisiae deletion strains, locus YGL078C, strain dbp3, stronger effect = lower value 0.988 | S. cerevisiae deletion strains, locus YGL086W, strain mad1, stronger effect = lower value 0.975 | S. cerevisiae deletion strains, locus YGL248W, strain PDE1, stronger effect = lower value 1.03 | S. cerevisiae deletion strains, locus YGR078C, strain PAC10, stronger effect = lower value 1.02 | S. cerevisiae deletion strains, locus YGR135W, strain pre9, stronger effect = lower value 0.994 | S. cerevisiae deletion strains, locus YGR229C, strain SMI1, stronger effect = lower value 1.02 | S. cerevisiae deletion strains, locus YGR252W, strain gcn5, stronger effect = lower value 0.922 | S. cerevisiae deletion strains, locus YHR030C, strain SLT2, stronger effect = lower value 1.01 | S. cerevisiae deletion strains, locus YHR079C, strain IRE1 (second series), stronger effect = lower value 0.981 | S. cerevisiae deletion strains, locus YHR094C, strain hxt1, stronger effect = lower value 0.99 | S. cerevisiae deletion strains, locus YHR129C, strain ARP1, stronger effect = lower value 1.02 | S. cerevisiae deletion strains, locus YHR200W, strain rpn10, stronger effect = lower value 0.991 | S. cerevisiae deletion strains, locus YIL066C, strain RNR3, stronger effect = lower value 1.02 | S. cerevisiae deletion strains, locus YIL073C, strain SPO22, stronger effect = lower value 0.972 | S. cerevisiae deletion strains, locus YIL125W, strain kgd1, stronger effect = lower value 0.987 | S. cerevisiae deletion strains, locus YIR030C, strain dcg1, stronger effect = lower value 0.993 | S. cerevisiae deletion strains, locus YJL095W, strain BCK1, stronger effect = lower value 1.03 | S. cerevisiae deletion strains, locus YJL134W, strain LCB3, stronger effect = lower value 1.02 | S. cerevisiae deletion strains, locus YJL168C, strain set2, stronger effect = lower value 0.988 | S. cerevisiae deletion strains, locus YJL187C, strain SWE1 (second series), stronger effect = lower value 1.02 | S. cerevisiae deletion strains, locus YJR043C, strain POL32, stronger effect = lower value 0.992 | S. cerevisiae deletion strains, locus YJR075W, strain HOC1, stronger effect = lower value 1.01 and 1.03 | S. cerevisiae deletion strains, locus YKL009W, strain mrt4, stronger effect = lower value 1.01 | S. cerevisiae deletion strains, locus YKL068W, stronger effect = lower value 0.997 | S. cerevisiae deletion strains, locus YKL085W, strain MDH1 (second series), stronger effect = lower value 1.03 | S. cerevisiae deletion strains, locus YKL085W, strain MDH1, stronger effect = lower value 1.03 | S. cerevisiae deletion strains, locus YKL190W, strain CNB1, stronger effect = lower value 1.02 | S. cerevisiae deletion strains, locus YKR001C, strain vps1, stronger effect = lower value 0.987 | S. cerevisiae deletion strains, locus YLR039C, strain RIC1, stronger effect = lower value 1.06 | S. cerevisiae deletion strains, locus YLR058C, strain SHM2, stronger effect = lower value 1.02 | S. cerevisiae deletion strains, locus YLR102C, strain apc9, stronger effect = lower value 0.996 | S. cerevisiae deletion strains, locus YLR262C, strain YPT6, stronger effect = lower value 1.05 | S. cerevisiae deletion strains, locus YLR268W, strain sec22, stronger effect = lower value 0.989 | S. cerevisiae deletion strains, locus YLR330W, strain CHS5, stronger effect = lower value 1.01 | S. cerevisiae deletion strains, locus YLR342W, strain FKS1 (second series), stronger effect = lower value 0.994 | S. cerevisiae deletion strains, locus YLR371W, strain rom2, stronger effect = lower value 0.984 | S. cerevisiae deletion strains, locus YLR418C, strain cdc73, stronger effect = lower value 0.992 | S. cerevisiae deletion strains, locus YML016C, strain PPZ1, stronger effect = lower value 1.03 | S. cerevisiae deletion strains, locus YML032C, strain rad52, stronger effect = lower value 0.975 | S. cerevisiae deletion strains, locus YML124C, strain tub3, stronger effect = lower value 0.997 | S. cerevisiae deletion strains, locus YMR078C, strain ctf18, stronger effect = lower value 0.981 | S. cerevisiae deletion strains, locus YMR223W, strain ubp8, stronger effect = lower value 0.972 | S. cerevisiae deletion strains, locus YMR263W, strain SAP30, stronger effect = lower value 1.03 | S. cerevisiae deletion strains, locus YMR307W, strain GAS1, stronger effect = lower value 0.976 and 1.01 | S. cerevisiae deletion strains, locus YNL067W, strain RPL9B, stronger effect = lower value 1.03 | S. cerevisiae deletion strains, locus YNL128W, strain TEP1, stronger effect = lower value 1.03 | S. cerevisiae deletion strains, locus YNL153C, strain GIM3, stronger effect = lower value 1.03 and 0.972 | S. cerevisiae deletion strains, locus YNL175C, strain NOP13, stronger effect = lower value 0.999 | S. cerevisiae deletion strains, locus YNL197C, strain WHI3, stronger effect = lower value 1.01 | S. cerevisiae deletion strains, locus YNL224C, strain SQS1, stronger effect = lower value 1 | S. cerevisiae deletion strains, locus YNL233W, strain BNI4, stronger effect = lower value 1.02 | S. cerevisiae deletion strains, locus YNL250W, strain rad50, stronger effect = lower value 1.01 | S. cerevisiae deletion strains, locus YNL271C, strain bni1, stronger effect = lower value 0.978 | S. cerevisiae deletion strains, locus YNL298W, strain CLA4, stronger effect = lower value 0.996 | S. cerevisiae deletion strains, locus YNL307C, strain MCK1, stronger effect = lower value 0.979 | S. cerevisiae deletion strains, locus YNL322C, strain KRE1, stronger effect = lower value 1.02 | S. cerevisiae deletion strains, locus YNR052C, strain pop2, stronger effect = lower value 0.968 | S. cerevisiae deletion strains, locus YOL006C, strain TOP1, stronger effect = lower value 1.09 | S. cerevisiae deletion strains, locus YOL147C, strain pex11, stronger effect = lower value 0.989 | S. cerevisiae deletion strains, locus YOR061W, strain CKA2, stronger effect = lower value 1.02 | S. cerevisiae deletion strains, locus YOR069W, strain VPS5, stronger effect = lower value 1.01 | S. cerevisiae deletion strains, locus YOR083W, strain WHI5 (second series), stronger effect = lower value 1 | S. cerevisiae deletion strains, locus YOR136W, strain idh2, stronger effect = lower value 0.981 | S. cerevisiae deletion strains, locus YOR144C, strain elg1, stronger effect = lower value 0.984 | S. cerevisiae deletion strains, locus YOR184W, strain ser1, stronger effect = lower value 0.976 | S. cerevisiae deletion strains, locus YOR316C, strain cot1, stronger effect = lower value 0.992 | S. cerevisiae deletion strains, locus YPL055C, strain LGE1, stronger effect = lower value 1.06 and 0.992 | S. cerevisiae deletion strains, locus YPL241C, strain CIN2, stronger effect = lower value 1.02 | S. cerevisiae deletion strains, locus YPR119W, strain clb2, stronger effect = lower value 0.994 | S. cerevisiae deletion strains, locus YPR141C, strain kar3, stronger effect = lower value 0.99 | S. cerevisiae deletion strains, locus YPR163C, strain tif3, stronger effect = lower value 0.988 | S. cerevisiae deletion strains, locus YPR167C, strain met16, stronger effect = lower value 0.985 | S. cerevisiae deletion strains, strain wtn01, stronger effect = lower value 0.988 | S. cerevisiae strains, strain wild type, stronger effect = lower value 1.01
